Several values for one entry are separate records, joined by “and”; a condition that tells them apart may be missing. Equal entries are not always repeated. Records with an inconclusive call do not appear. A call without a number means that no potency is given here. Some compounds were tested as several samples or in several runs, with calls that do not always agree. Activity calls are given as the source filed them. Unless noted, the call rests on the fitted dose curve.
Columns and labels:
[1] = Nuclear factor erythroid 2-related factor 2/antioxidant responsive element (Nrf2/ARE) small molecule agonists: qHTS cell viability counter screen in human keratinocytes (AID 1919968; active means well fitted cell-killing curve with a large enough effect in the repeat runs; further: nearly all actives have a fitted effect of over 55% in size)
Method in brief: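 Parallel cytotoxicity read: KeratinoSens HaCaT cells, compound treatment 23 h, viability by CellTiter-Fluor fluorescence 1 h post-reagent.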

[2] = Nuclear factor erythroid 2-related factor 2/antioxidant responsive element (Nrf2/ARE) small molecule agonists: luciferase reporter gene qHTS assay in human keratinocytes (AID 1919969); further: nearly all actives have a fitted effect of over 35% in size; further: potency means the concentration at half of the fitted maximal effect
[3] = target: Gonadotropin-releasing hormone receptor (Homo sapiens) (UniProt P30968); experiment: Human gonadotropin-releasing hormone receptor (GnRHR) small molecule agonists, calcium flux assay in GnRHR-HEK293 cells (AID 1920063); further: nearly all actives have a fitted effect of over 35% in size
Gonadotropin-releasing hormone receptor (Homo sapiens), sequence (P30968 whole entry, looked up): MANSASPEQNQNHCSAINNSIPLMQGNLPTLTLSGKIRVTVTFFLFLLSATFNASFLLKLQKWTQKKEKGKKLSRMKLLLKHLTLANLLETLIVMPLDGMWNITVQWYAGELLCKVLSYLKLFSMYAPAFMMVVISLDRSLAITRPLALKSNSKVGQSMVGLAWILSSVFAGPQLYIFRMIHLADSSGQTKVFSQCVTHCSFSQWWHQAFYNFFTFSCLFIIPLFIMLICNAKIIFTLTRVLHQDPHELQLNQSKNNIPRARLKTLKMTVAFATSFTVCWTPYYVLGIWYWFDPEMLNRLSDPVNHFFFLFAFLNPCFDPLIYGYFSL
Method in brief: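 Calcium flux, agonist mode, human GnRHR stably integrated in HEK293; dye 1 h at 37 C before compound; Ex/Em=480/540 kinetic read, 3 min; 15 concentrations, triplicate.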

[4] = G protein-coupled receptor (GPCR) small molecule agonists, calcium flux assay: HEK293 wild type cell line counter screen (AID 1920065)
Method in brief: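 Non-specific calcium responders were flagged by adding DMSO-dissolved compounds to dye-loaded cells and reading 480/540 nm fluorescence each second for 3 min; ATP served as positive control.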

[5] = p53 small molecule agonists, cell-based qHTS assay with human liver microsomes (AID 1963577)
Method in brief: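 p53RE-bla cells, 4,000/well, compound added after 5 h, with human liver microsomes 0.5 mg/mL and NADPH 0.5 mg/mL final; 16 h at 37 C, then LiveBLAzer 2 h RT, fluorescence.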

[6] = p53 small molecule agonists, cell-based qHTS assay with rat liver microsomes (AID 1963578)
Method in brief: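 p53RE-bla cells, 4,000/well, pre-incubated 5 h, then given compounds plus rat liver microsomes (0.5 mg/mL final) and NADPH (0.5 mg/mL final). Incubation 16 h at 37 C; beta-lactamase reporter read by LiveBLAzer fluorescence after 2 h at room temperature.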

[7] = p53 small molecule agonists, cell-based qHTS assay with human liver microsomes: qHTS cell viability counter screen (AID 1963579); further: nearly all actives have a fitted effect of over 45% in size
Method in brief: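 p53RE-bla cells, 4,000/well, dosed 5 hours after plating, with human liver microsomes (0.5 mg/mL final) plus NADPH (0.5 mg/mL final), 16 hours at 37 C. Viability read as CellTiter-Glo luminescence after 30 min at room temperature.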

[8] = p53 small molecule agonists, cell-based qHTS assay with rat liver microsomes: qHTS cell viability counter screen (AID 1963580); further: nearly all actives have a fitted effect of over 45% in size; further: potency means the concentration at half of the fitted maximal effect
Method in brief: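 After the beta-lactamase ratio was read, CellTiter-Glo was added to the same wells and luminescence measured at 30 min; cells had been treated 16 h at 37 C with compounds, rat liver microsomes and NADPH (0.5 mg/mL final each).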

[9] = p53 small molecule agonists, cell-based qHTS assay: qHTS cell viability counter screen (AID 1963581); further: nearly all actives have a fitted effect of over 45% in size
Method in brief: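 Multiplexed with the reporter read, a CellTiter-Glo step (30 min, room temperature) gauges ATP-based viability of HCT-116 p53RE-bla cells after 16 h compound incubation at 37 C.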

[10] = p53 small molecule agonists, cell-based qHTS assay (AID 1963582; active means well fitted activation curve with a large enough effect in the signal ratio in the repeat runs, not every such curve was filed as active; the % refers to the signal ratio)
Method in brief: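 Beta-lactamase reporter cells (p53RE-bla) treated with compounds for 16 h at 37 C; FRET substrate, 2 h, room temperature; fluorescence intensity.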

[11] = cAMP Responsive Elements (CRE) small molecule agonists, cell-based qHTS assay (AID 1963590)
Method in brief: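 Quantitative HTS for CRE agonists: HEK 293T CRE-bla cells, overnight plating, 3 h compound incubation at 37 C/5% CO2, then 2 h room-temperature LiveBLAzer B/G FRET substrate loading.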

[12] = cAMP Responsive Elements (CRE) small molecule antagonists, cell-based qHTS assay (AID 1963591; active means well fitted inhibition curve with a large enough effect in the signal ratio in the repeat runs, not every such curve was filed as active; the % refers to the signal ratio)
Method in brief: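 Fluorescence intensity from cleaved LiveBLAzer B/G substrate (2 h, room temperature) quantified CRE-bla activity in HEK 293T cells exposed 3 h to compound with 0.25 uM final NKH477.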

[13] = target: Beta-2 adrenergic receptor (Homo sapiens) (UniProt P07550); experiment: Adrenergic beta2 receptor (ADRB2) small molecule antagonists, cell-based qHTS assay (AID 1963592); further: series mostly up to about 92 µM; nearly all actives have a fitted effect of over 50% in size
Beta-2 adrenergic receptor (Homo sapiens), sequence (P07550 whole entry, looked up): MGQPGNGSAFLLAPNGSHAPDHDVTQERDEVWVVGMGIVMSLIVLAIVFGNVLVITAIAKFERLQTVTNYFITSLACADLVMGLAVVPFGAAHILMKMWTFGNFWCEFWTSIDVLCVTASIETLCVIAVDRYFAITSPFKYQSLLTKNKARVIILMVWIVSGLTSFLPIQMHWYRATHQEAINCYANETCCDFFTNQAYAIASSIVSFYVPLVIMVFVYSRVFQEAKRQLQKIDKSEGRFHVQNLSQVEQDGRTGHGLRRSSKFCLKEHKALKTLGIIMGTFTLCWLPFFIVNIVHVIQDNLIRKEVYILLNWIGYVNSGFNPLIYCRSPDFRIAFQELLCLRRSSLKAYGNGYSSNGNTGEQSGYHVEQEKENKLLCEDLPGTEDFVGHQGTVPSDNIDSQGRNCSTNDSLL
Method in brief: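 Assay format: CHO-ADRB2 cells, 18-20hr seeding at 37C/5% CO2, then compound plus 1nM isoproterenol agonist mix for 0.5hr RT. Homogeneous time-resolved fluorescence cAMP detection after 1hr, expressed as 665/615 nm ratio.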

[14] = target: Beta-2 adrenergic receptor (Homo sapiens) (UniProt P07550); experiment: Adrenergic beta2 receptor (ADRB2) small molecule agonists, cell-based qHTS assay (AID 1963593);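 further: CHO cells stably overexpressing human ADRB2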
Method in brief: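 CHO cells stably over-expressing ADRB2 were plated overnight at 37C, then dosed with compounds plus a stimulation mix containing 100uM IBMX and 25uM Ro-20-1724 for 0.5hr at room temperature. cAMP was measured by HTRF competition, 1hr.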

[15] = target: D(2) dopamine receptor (Homo sapiens) (UniProt P14416); experiment: Dopamine D2 receptor (DRD2) small molecule agonists, cell-based qHTS assay (AID 1963594); further: nearly all actives have a fitted effect of over 35% in size
D(2) dopamine receptor (Homo sapiens), sequence (P14416 whole entry, looked up): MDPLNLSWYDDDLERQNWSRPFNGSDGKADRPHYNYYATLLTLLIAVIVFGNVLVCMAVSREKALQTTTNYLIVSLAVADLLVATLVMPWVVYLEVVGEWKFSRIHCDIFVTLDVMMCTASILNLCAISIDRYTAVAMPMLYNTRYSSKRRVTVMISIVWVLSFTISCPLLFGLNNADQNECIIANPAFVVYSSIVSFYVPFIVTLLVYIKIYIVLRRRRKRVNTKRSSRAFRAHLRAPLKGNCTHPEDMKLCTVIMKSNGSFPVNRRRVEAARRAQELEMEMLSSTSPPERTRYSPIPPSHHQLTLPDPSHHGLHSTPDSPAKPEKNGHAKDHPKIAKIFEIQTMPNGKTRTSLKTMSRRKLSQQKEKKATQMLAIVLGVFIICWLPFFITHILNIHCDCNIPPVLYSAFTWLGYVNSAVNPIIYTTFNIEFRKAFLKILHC
Method in brief: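 HEK293 cells stably expressing human DRD2, pre-treated with PDE inhibitor Ro20-1724 (0.1 mM final) and compound 10 min at room temperature, then stimulated with NKH477 (200nM […]) for 30 min. cAMP read by HTRF (665/620 nm).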

[16] = target: D(2) dopamine receptor (Homo sapiens) (UniProt P14416); experiment: Dopamine D2 receptor (DRD2) small molecule antagonists, cell-based qHTS assay (AID 1963595; active means well fitted inhibition curve with a large enough effect in the signal ratio in the repeat runs, with a control signal flat; the % refers to the signal ratio)
Method in brief: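 Readout: HTRF cAMP, cAMP-d2 competing with cellular cAMP for anti-cAMP cryptate, read after 1 h. Cells: DRD2-HEK293. Conditions: 0.1 mM Ro20-1724, 12 nM quinpirole, 200 nM NKH477, 30 min RT.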

[17] = target: 5-hydroxytryptamine receptor 2A (Homo sapiens) (UniProt P28223); experiment: 5-hydroxytryptamine receptor 2A (HTR2A) small molecule antagonists, cell-based qHTS assay (AID 1963586); further: nearly all actives have a fitted effect of over 45% in size
5-hydroxytryptamine receptor 2A (Homo sapiens), sequence (P28223 whole entry, looked up): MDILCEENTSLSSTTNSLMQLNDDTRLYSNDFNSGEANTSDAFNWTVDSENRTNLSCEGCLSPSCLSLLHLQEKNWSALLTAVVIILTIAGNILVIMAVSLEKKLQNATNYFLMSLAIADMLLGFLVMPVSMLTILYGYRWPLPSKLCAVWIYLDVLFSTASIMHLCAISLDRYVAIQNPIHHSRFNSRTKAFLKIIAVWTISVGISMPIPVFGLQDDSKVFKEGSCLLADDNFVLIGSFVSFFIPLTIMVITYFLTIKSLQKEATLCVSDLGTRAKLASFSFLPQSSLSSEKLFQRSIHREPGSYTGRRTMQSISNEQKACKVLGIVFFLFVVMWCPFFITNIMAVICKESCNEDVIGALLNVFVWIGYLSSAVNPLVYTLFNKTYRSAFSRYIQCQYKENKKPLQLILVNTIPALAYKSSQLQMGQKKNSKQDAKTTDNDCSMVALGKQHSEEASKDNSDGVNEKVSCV
Method in brief: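 CHO cells stably expressing human HTR2A were plated for 18 h at 37 C, then loaded with calcium dye for 1 h. Compounds were preincubated 5 min at room temperature before DOI (4 nM solution) was added. Kinetic fluorescence was read for 3 min.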

[18] = target: 5-hydroxytryptamine receptor 2A (Homo sapiens) (UniProt P28223); experiment: 5-hydroxytryptamine receptor 2A (HTR2A) small molecule agonists, cell-based qHTS assay (AID 1963587); further: nearly all actives have a fitted effect of over 30% in size; further: potency means the concentration at half of the fitted maximal effect
Method in brief: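 CHO cells stably expressing human HTR2A, plated 18 h, loaded with calcium dye 1 h at 37 C. Agonist mode: compounds added and intracellular calcium fluorescence recorded kinetically for 2 min at 1 sec intervals.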

[19] = target: Muscarinic acetylcholine receptor M1 (Homo sapiens) (UniProt P11229); experiment: Cholinergic receptor muscarinic 1 (CHRM1) small molecule antagonists, cell-based qHTS assay (AID 1963588); further: nearly all actives have a fitted effect of over 40% in size; further: potency means the concentration at half of the fitted maximal effect
Muscarinic acetylcholine receptor M1 (Homo sapiens), sequence (P11229 whole entry, looked up): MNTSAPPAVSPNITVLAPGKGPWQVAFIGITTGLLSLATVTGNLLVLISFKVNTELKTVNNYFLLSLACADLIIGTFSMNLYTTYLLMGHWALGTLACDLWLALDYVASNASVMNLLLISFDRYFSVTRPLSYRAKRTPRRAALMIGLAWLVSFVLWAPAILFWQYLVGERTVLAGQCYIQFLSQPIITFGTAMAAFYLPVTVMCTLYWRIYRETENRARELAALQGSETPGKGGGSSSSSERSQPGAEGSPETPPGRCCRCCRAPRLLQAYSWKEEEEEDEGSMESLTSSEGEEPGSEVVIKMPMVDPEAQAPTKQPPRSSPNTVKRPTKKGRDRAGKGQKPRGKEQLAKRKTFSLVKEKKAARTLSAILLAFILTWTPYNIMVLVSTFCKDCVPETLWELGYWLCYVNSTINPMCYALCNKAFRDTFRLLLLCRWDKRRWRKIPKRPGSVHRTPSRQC
Method in brief: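 Compounds were tested at 15 concentrations in three independent runs. Dye-loaded CHRM1-CHO cells were exposed 5 min at room temperature before stimulation by acetylcholine added at 50nM. Intracellular calcium was read kinetically on FDSS for 3 min.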

[20] = target: Muscarinic acetylcholine receptor M1 (Homo sapiens) (UniProt P11229); experiment: Cholinergic receptor muscarinic 1 (CHRM1) small molecule agonists, cell-based qHTS assay (AID 1963589); further: nearly all actives have a fitted effect of over 35% in size
Method in brief: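 qHTS, 15-point titration, 3 independent runs: compounds pin-transferred onto dye-loaded CHRM1-CHO cells (human M1), calcium fluorescence followed every second to detect agonism.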

| SMILES | Potency [1] | Potency [2] | Potency [3] | Potency [4] | Potency [5] | Potency [6] | Potency [7] | Potency [8] | Potency [9] | Potency [10] | Potency [11] | Potency [12] | Potency [13] | Potency [14] | Potency [15] | Potency [16] | Potency [17] | Potency [18] | Potency [19] | Potency [20] |
| --- | --- | --- | --- | --- | --- | --- | --- | --- | --- | --- | --- | --- | --- | --- | --- | --- | --- | --- | --- | --- |
| OC[C@@H](O)[C@@H](O)[C@H](O)[C@@H](O)CO | inactive | inactive | inactive | inactive | inactive | inactive | inactive | inactive | inactive | inactive | inactive | inactive | inactive | inactive | inactive | inactive | – | – | – | – |
| O=S1(=O)CC=CC1 | inactive | inactive | inactive | inactive | inactive | inactive | inactive | inactive | inactive | inactive | – | inactive | inactive | inactive | inactive | inactive | inactive | 37.6 µM (active) and inactive | inactive | inactive |
| O=C1c2c(O)cccc2Cc2cccc(O)c21 | inactive | inactive | inactive | inactive | inactive | inactive | inactive | inactive | inactive | inactive | inactive | inactive | inactive | inactive | inactive | inactive | inactive | inactive | inactive | inactive |
| COc1ccc(C)cc1N | inactive | inactive | inactive | – | inactive | – | inactive | inactive | inactive | – | inactive | inactive | inactive | inactive | inactive | inactive | inactive | inactive | inactive | inactive |
| c1ccc(Nc2ccccc2)cc1 | inactive | 61.1 µM (active) and inactive | inactive | inactive | inactive | inactive | inactive | inactive | inactive | inactive | – | – | inactive | – | inactive | inactive | inactive | inactive | inactive | inactive |
| Clc1ccc(Cl)c(Cl)c1Cl | inactive | inactive | inactive | inactive | inactive | inactive | inactive | inactive | inactive | inactive | inactive | inactive | inactive | – | inactive | inactive | inactive | inactive | inactive | inactive |
| O=C1O[C@H]([C@@H](O)CO)C(O)=C1O | inactive | inactive and 61.1 µM (active) | inactive | inactive | inactive | inactive | inactive | inactive | inactive | inactive | inactive | inactive | – | inactive | inactive | – | – | – | – | – |
| CCCCCCCCCCN | inactive | inactive | inactive | inactive | inactive | inactive | inactive | inactive | inactive | inactive | inactive | inactive | inactive | inactive | inactive | inactive | inactive | inactive | inactive | inactive |
| C=C1C2CCC(C2)C1(C)C (stereo not drawn) | inactive | inactive | inactive | inactive | inactive | inactive | inactive | inactive | inactive | inactive | inactive | inactive | inactive | – | inactive | inactive | inactive | inactive | inactive | inactive |
| O=S(=O)(O)c1ccc2nc(-c3ccccc3)[nH]c2c1 | inactive | inactive | inactive | – | inactive | inactive | – | 15.5 µM (active) | – | inactive | inactive | inactive | inactive | inactive | inactive | inactive | inactive | inactive | inactive | inactive |
| CCCCC1(COC(=O)CCC(=O)O)C(=O)N(c2ccccc2)N(c2ccccc2)C1=O | inactive | inactive | inactive | inactive | inactive | inactive | inactive | inactive | inactive | inactive | inactive | inactive | inactive | inactive | inactive | inactive | inactive | inactive | inactive | inactive |
| CCCCCCCC(=O)OCC(O)CO (stereo not drawn) | inactive | inactive | inactive | inactive | inactive | inactive | inactive | inactive | inactive | inactive | – | inactive | inactive | – | inactive | inactive | inactive | inactive | inactive | inactive |
| O=C(O)Cc1c[nH]c2ccccc12 | inactive | inactive | inactive | inactive | inactive | inactive | inactive | inactive | inactive | inactive | inactive | inactive | inactive | inactive | inactive | inactive | inactive | inactive | inactive | – |
| Cc1ccnc2c1NC(=O)c1cccnc1N2C1CC1 | inactive | inactive | inactive | inactive | inactive | inactive | inactive | inactive | inactive | inactive | inactive | – | inactive | inactive | inactive | inactive | – | – | – | – |
| C=CCCCCCCCCC(=O)O | inactive | inactive | inactive | inactive | inactive | inactive | inactive | inactive | inactive | inactive | – | inactive | inactive | inactive | inactive | inactive | inactive | – | inactive | inactive |
| C1CNCCN1 | inactive | inactive | inactive | inactive | inactive | inactive | inactive | inactive | inactive | inactive | inactive | inactive | inactive | inactive | inactive | inactive | inactive | inactive | 4.86 µM (active) and inactive | inactive |

Source: PubChem BioAssay (Tox21)
